Measured values taken from PubChem BioAssay.
Inconclusive results are not listed. The source made the active and inactive calls.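 The calls were made as follows, unless noted: active = viability at or under a set limit in both replicates, limit being median viability minus 3 SD (cut at about 48% in these data, passing the limit was not always enough); inconclusive = at or under the limit in just one replicate; inactive = at or above the limit in both replicates.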

Tests used:
[1] = reducers of endogenous Her2 protein level, primary screen, SKBR3 breast tumor cells, AlphaScreen, ATP viability (AID 461;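 active = Her2 level under about 52% in both replicate screens, with viability over 70% of control, limit read from the data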;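 as to Her2 level: lower value means less Her2 protein in the cells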;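 as to viability: percent of carrier control wells set as 100% viability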); conditions: 18-24 h, measured here: SKBR3 viability, ATP luminescence, at 10 µM
[2] = target: Receptor tyrosine-protein kinase erbB-2 (Homo sapiens) (UniProt P04626); assay: as above; conditions: 18-24 h, at 10 µM, stronger effect = lower value
[3] = SK-BR-3 cell growth inhibitors, pilot screen, 24 h, human (AID 572;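 active = viability at or below 10% of carrier control in both of two separate runs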;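 also: compound exposure lasted between 18 and 24 h rather than exactly 24 h; 100% = carrier-treated control wells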); conditions: SK-BR-3 viability, CellTiter-Glo luminescence, at 10 µM, stronger effect = lower value
[4] = HUVEC growth inhibition – cell-based, human, primary screen (AID 575;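 active = viability at or below 30% in both replicate assays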;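 also: 100% = median of untreated cell wells with 0.1% DMSO on each plate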); conditions: HUVEC proliferation, CellTiter-Glo luminescence, 72 h; at 10 µM; stronger effect = lower value
[5] = growth inhibitors of H69AR lung tumor, primary screen, human, duplicate replicates (AID 580); conditions: H69AR lung tumor cells viability, ATP luminescence, 72 h; at 10 µM; stronger effect = lower value;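 also: 100% = mean luminescence of untreated wells and 0% = no signal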
[6] = reversal of MRP1-mediated doxorubicin resistance, pilot screen, H69AR cells, doxorubicin co-treatment (AID 601;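 active = viability loss from added drug above about 55%, and viability with drug at most 40%, in both replicates, limit read from the data, passing the limit was not always enough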); conditions: CellTiter-Glo, 72 h, at 10 µM; for differential viability (reversal): stronger effect = higher value
[7] = 384-well plate pilot, post-Golgi transport modulator project, inhibition of yeast transport mutant growth (AID 636; in the data active = inhibition above about 31%); conditions: absorbance 615 nm, about 18 h, stronger effect = higher value
[8] = growth suppression of yeast trafficking mutant, preliminary HTS, modulators of trafficking downstream of Golgi apparatus project, 1536-format plate, OD 615 nm (AID 637; in the data active = inhibition above about 30%); conditions: yeast transport mutant growth, absorbance 615 nm, 18 h; stronger effect = higher value
[9] = OD615 S. cerevisiae growth inhibition, permissive medium, pilot counter-assay, permissive growth control for S. cerevisiae lifespan shortening project (AID 705;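 active = growth inhibition above 25% in both replicates, a cutoff set 3 SD above the mean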); conditions: OD615, 24 h, at 10 µM, stronger effect = higher value
[10] = Restrictive medium S. cerevisiae growth inhibition, OD615, pilot screen of yeast lifespan reduction project, restrictive growth control (AID 706;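 active = growth inhibition above a set limit, 3 SD over mean compound inhibition, in both replicates, cut at about 43% in these data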;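 also: modified DeaD lifespan yeast strain shifted to restrictive glucose medium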); conditions: OD615, 48 h, at 10 µM, stronger effect = higher value
[11] = viability gain of MRP-1-high H69AR cells under doxorubicin, pilot screen, MRP-1 activator project, CellTiter-Glo, duplicate (AID 807;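 active = viability increase at or above a cutoff of the median across tested compounds plus 3 SD, cut at about 8.5% in these data, passing the limit was not always enough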;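 also: compound pretreatment 18-22 h then 72 h combined with doxorubicin; 0% = doxorubicin alone and 100% = vehicle without doxorubicin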); conditions: H69AR viability with doxorubicin, CellTiter-Glo luminescence; at 10 µM; stronger effect = higher value
[12] = growth suppression of beta-catenin knockout HCT116, pilot screen, human colon tumor cells (AID 823;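 active = cell viability at or below a set limit in both duplicate runs, the limit being the all-compound median minus 4 SD, cut at about 23% in these data, passing the limit was not always enough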;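 also: 0% = wells killed by 20 µM Hyamine and 100% = untreated DMSO cell wells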); conditions: CellTiter-Glo, 60 h, at 10 µM, stronger effect = lower value
[13] = growth suppression of PTEN-deleted HCT116, pilot screen, cell-based, HCT116 clonal line, CellTiter-Glo (AID 824;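 active = viability at or below 27.92% in each of two runs, the all-compound median minus 4 SD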;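 also: 0% = 20 µM Hyamine control and 100% = vehicle cell control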); conditions: 60 h, at 10 µM, stronger effect = lower value
[14] = inhibitors of the yeast RAM network, pilot screen, dse1pr::URA3 reporter, 5-FOA selection (AID 869;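 active = inhibition over a set limit, the all-compound mean plus 3 SD, in both replicate runs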;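 also: 0% = DMSO wells with no growth and 100% = 10 µM 1-NA-PP1 with full growth; RAM network block rescues cells from 5-FOA so hits raise OD615 growth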); conditions: S. cerevisiae dse1pr::URA3 5-FOA growth, OD615, 2 d; at 10 µM; stronger effect = higher value; strain carries analog-sensitive mutant Cbk1 kinase
[15] = RAM signaling pathway blockade in yeast – S. cerevisiae, Pdr1DBD-CYC8 efflux-inhibited sensitized strain, primary screen (AID 1298;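 active = RAM network inhibition above 8.4% in each of two replicates, 3 SD over the compound average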;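 also: 0% = DMSO untreated cells without growth and 100% = 10 µM 1-NA-PP1 full growth; higher means more yeast growth rescued from 5-FOA killing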); conditions: S. cerevisiae cbk1-as DSE1-URA3 strain, 5-FOA growth OD615, 2 d; at 50 µM; stronger effect = higher value
[16] = H69AR cells + 2 uM doxorubicin, measured here: viability with 2 uM doxorubicin, stronger effect = lower value
[17] = H69AR cells, compound alone cytotoxicity

Sequence of Receptor tyrosine-protein kinase erbB-2 (Homo sapiens) (P04626 whole entry, looked up): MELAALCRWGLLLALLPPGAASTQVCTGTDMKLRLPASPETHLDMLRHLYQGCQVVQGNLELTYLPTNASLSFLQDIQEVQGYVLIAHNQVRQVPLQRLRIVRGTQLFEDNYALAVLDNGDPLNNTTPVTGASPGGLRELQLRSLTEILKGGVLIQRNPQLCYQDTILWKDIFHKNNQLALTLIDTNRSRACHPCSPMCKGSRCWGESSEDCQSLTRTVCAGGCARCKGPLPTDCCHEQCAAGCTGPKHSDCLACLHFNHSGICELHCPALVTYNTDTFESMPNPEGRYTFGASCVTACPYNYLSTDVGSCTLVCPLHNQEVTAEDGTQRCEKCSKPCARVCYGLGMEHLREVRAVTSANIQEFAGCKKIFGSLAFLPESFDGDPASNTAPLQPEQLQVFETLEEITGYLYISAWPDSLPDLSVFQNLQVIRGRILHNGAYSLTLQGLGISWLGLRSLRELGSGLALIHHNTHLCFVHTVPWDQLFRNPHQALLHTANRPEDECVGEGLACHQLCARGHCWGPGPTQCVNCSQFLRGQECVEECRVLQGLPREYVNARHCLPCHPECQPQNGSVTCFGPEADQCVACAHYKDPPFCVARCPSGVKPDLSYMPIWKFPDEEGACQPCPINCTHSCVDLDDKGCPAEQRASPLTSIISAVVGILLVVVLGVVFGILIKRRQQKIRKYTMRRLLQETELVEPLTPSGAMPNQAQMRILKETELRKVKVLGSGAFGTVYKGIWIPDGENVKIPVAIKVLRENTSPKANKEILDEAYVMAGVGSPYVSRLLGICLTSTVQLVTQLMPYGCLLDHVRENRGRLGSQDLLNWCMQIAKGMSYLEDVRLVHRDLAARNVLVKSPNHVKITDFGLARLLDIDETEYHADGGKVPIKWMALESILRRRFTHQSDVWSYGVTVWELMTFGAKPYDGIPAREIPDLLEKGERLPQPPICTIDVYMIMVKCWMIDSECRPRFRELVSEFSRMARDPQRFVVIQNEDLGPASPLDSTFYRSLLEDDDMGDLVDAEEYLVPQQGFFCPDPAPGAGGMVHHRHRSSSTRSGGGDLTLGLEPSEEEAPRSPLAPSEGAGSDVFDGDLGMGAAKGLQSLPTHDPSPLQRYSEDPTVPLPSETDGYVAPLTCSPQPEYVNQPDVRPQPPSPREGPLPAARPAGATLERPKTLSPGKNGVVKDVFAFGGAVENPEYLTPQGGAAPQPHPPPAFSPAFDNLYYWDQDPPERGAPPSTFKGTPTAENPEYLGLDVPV

Row | Compound | viability [1] [%] | Her2 level [2] | viability [3] | viability [4] | viability [5] | differential viability (reversal) ([6]; H69AR cells + 2 uM doxorubicin) | viability [6, 16] [%] | viability [6, 17] [%] | inhibition [7] | inhibition [8] | growth inhibition [9] | growth inhibition [10] | viability increase [11] | viability [12] | viability [13] | inhibition [14] | RAM network inhibition [15]
1 | COc1ccc(C2CC(=O)C(C=NCCCN3CCOCC3)=C(O)C2)cc1 (stereo not drawn) | 84.5 | 82.5% (inactive) | 84.5% (inactive) | 102% (inactive) | 99.3% (inactive) | 12.8% (inactive) | 86.5 | 99.3 | -1.15% (inactive) | -1.33% (inactive) | -0.615% (inactive) | 1.58% (inactive) | 0.71% (inactive) | 103% (inactive) | 101% (inactive) | 2.07% (inactive) | 3.01% (inactive)
2 | c1ccc(-c2cn3cccnc3n2)cc1 | 118 | 88.5% (inactive) | 118% (inactive) | 106% (inactive) | 101% (inactive) | 10.5% (inactive) | 90.4 | 101 | -6.45% (inactive) | -0.73% (inactive) | -10.6% (inactive) | -27% (inactive) | 0.59% (inactive) | 110% (inactive) | 100% (inactive) | 3.13% (inactive) | 1.13% (inactive)
3 | O=C(c1cnc2n(c1=O)CCS2)N(C1CCCCC1)C1CCCCC1 | 87 | 84% (inactive) | 87% (inactive) | 106% (inactive) | 102% (inactive) | 5.03% (inactive) | 97.4 | 102 | -4.53% (inactive) | -1% (inactive) | 2.67% (inactive) | -18.9% (inactive) | -2.34% (inactive) | 101% (inactive) | 92.3% (inactive) | 1.71% (inactive) | 2.61% (inactive)
4 | Cc1noc(C)c1S(=O)(=O)N1CCN(Cc2ccc3c(c2)OCO3)CC1 | 82.5 | 105% (inactive) | 82.5% (inactive) | 96.7% (inactive) | 95.4% (inactive) | 9.66% (inactive) | 85.7 | 95.4 | -0.93% (inactive) | 0% (inactive) | -5.76% (inactive) | 7.12% (inactive) | -0.42% (inactive) | 95.3% (inactive) | 98% (inactive) | 0.725% (inactive) | 8.84% (inactive)
5 | COc1cccc(C2CC(=O)Nc3c2c(=O)n(C)c(=O)n3C)c1OC (stereo not drawn) | 98.5 | 101% (inactive) | 98.5% (inactive) | 93.8% (inactive) | 102% (inactive) | 15.2% (inactive) | 87 | 102 | 1.33% (inactive) | -4.75% (inactive) | -3.2% (inactive) | -1.43% (inactive) | 0.25% (inactive) | 98.9% (inactive) | 95.9% (inactive) | 2.06% (inactive) | 7.39% (inactive)
6 | COCCNC(=O)CN1CCN(Cc2cccc(Cl)c2)C1=O | 102 | 112% (inactive) | 102% (inactive) | 99.3% (inactive) | 103% (inactive) | 17.5% (inactive) | 85.4 | 103 | -5.47% (inactive) | -3.93% (inactive) | 6.16% (inactive) | 1.19% (inactive) | -0.8% (inactive) | 102% (inactive) | 95.5% (inactive) | 0.485% (inactive) | -0.14% (inactive)
7 | COCCOC(=O)C1=C(C)N=c2s/c(=C\c3cccs3)c(=O)n2C1c1cccs1 (stereo not drawn) | 91.5 | 77% (inactive) | 91.5% (inactive) | 82.4% (inactive) | 71.9% (inactive) | -4.05% (inactive) | 75.9 | 71.9 | -6.89% (inactive) | -8.17% (inactive) | -9.14% (inactive) | 1.78% (inactive) | -0.91% (inactive) | 86.3% (inactive) | 82.7% (inactive) | 2.83% (inactive) | 6.91% (inactive)
8 | COC(=O)c1cn(NC(=O)C2CCCO2)c(=O)c2ccccc12 (stereo not drawn) | 109 | 76% (inactive) | 109% (inactive) | 93.7% (inactive) | 96.6% (inactive) | 4.83% (inactive) | 91.8 | 96.6 | -6.35% (inactive) | -0.49% (inactive) | -21.3% (inactive) | -23.6% (inactive) | -0.57% (inactive) | 91.2% (inactive) | 98.8% (inactive) | 1.48% (inactive) | 3% (inactive)
9 | c1ccc(N2CCN(Cc3cn4cccnc4n3)CC2)cc1 | 98 | 94% (inactive) | 98% (inactive) | 97.2% (inactive) | 97.6% (inactive) | 3.72% (inactive) | 93.9 | 97.6 | -2% (inactive) | -6.07% (inactive) | -10.3% (inactive) | -6.25% (inactive) | 1.38% (inactive) | 98% (inactive) | 95.1% (inactive) | 0.465% (inactive) | 6.85% (inactive)
10 | COc1ccc(OC)c(C2CC(=O)NC(SC)=C2C#N)c1 (stereo not drawn) | 102 | 94% (inactive) | 102% (inactive) | 83.1% (inactive) | 94.3% (inactive) | 11.6% (inactive) | 82.8 | 94.3 | -5.33% (inactive) | -9.02% (inactive) | -11.4% (inactive) | -5.61% (inactive) | 0.31% (inactive) | 104% (inactive) | 92.6% (inactive) | -0.015% (inactive) | 2.19% (inactive)
11 | CCN1C(=C2C(=O)c3ccccc3C2=O)C=Cc2ccccc21 | 96.5 | 97% (inactive) | 96.5% (inactive) | 92.6% (inactive) | 93.4% (inactive) | -0.49% (inactive) | 93.9 | 93.4 | 0.64% (inactive) | -8% (inactive) | -23.3% (inactive) | -27.6% (inactive) | -1.18% (inactive) | 105% (inactive) | 95.1% (inactive) | 1.86% (inactive) | -0.72% (inactive)
12 | CCOC(=O)N1CCN(c2cc(=O)n(-c3ccccc3Cl)c(=O)[nH]2)CC1 | 98.5 | 124% (inactive) | 98.5% (inactive) | 100% (inactive) | 86.9% (inactive) | -3.22% (inactive) | 90.1 | 86.9 | 0.27% (inactive) | 12.5% (inactive) | -9.94% (inactive) | -0.995% (inactive) | 1.69% (inactive) | 96.8% (inactive) | 105% (inactive) | 0.77% (inactive) | 4.58% (inactive)
13 | COC(=O)NCC(c1cccnc1)N1CCOCC1 (stereo not drawn) | 97 | 95.5% (inactive) | 97% (inactive) | 103% (inactive) | 95.7% (inactive) | 2.39% (inactive) | 93.3 | 95.7 | -0.64% (inactive) | -4.83% (inactive) | -1.88% (inactive) | -7.24% (inactive) | 0.99% (inactive) | 102% (inactive) | 99.6% (inactive) | 0.015% (inactive) | -0.26% (inactive)
14 | O=C(Cn1ncc2c1-c1ccccc1OC2)N1CCN(c2ccccn2)CC1 | 91.5 | 108% (inactive) | 91.5% (inactive) | 101% (inactive) | 89.7% (inactive) | 4.26% (inactive) | 85.5 | 89.7 | -2.05% (inactive) | 0.67% (inactive) | -9.33% (inactive) | -14.6% (inactive) | -1.13% (inactive) | 99.9% (inactive) | 92.7% (inactive) | 0.525% (inactive) | 3.36% (inactive)
15 | CCOC(=O)c1cccc(NC2c3ccccc3C(=O)N2Cc2ccco2)c1 (stereo not drawn) | 98.5 | 98% (inactive) | 98.5% (inactive) | 76.2% (inactive) | 82.1% (inactive) | -6.29% (inactive) | 88.4 | 82.1 | -3.6% (inactive) | -0.83% (inactive) | 2.55% (inactive) | 1.38% (inactive) | -5.15% (inactive) | 64.7% (inactive) | 74.6% (inactive) | 2.4% (inactive) | 8.31% (inactive)
16 | Cc1cc(NC(=O)COc2cccc(C)c2C)no1 | 96 | 102% (inactive) | 96% (inactive) | 94.2% (inactive) | 108% (inactive) | 15.6% (inactive) | 92.5 | 108 | -0.53% (inactive) | -4.26% (inactive) | -0.27% (inactive) | 6.53% (inactive) | 3.52% (inactive) | 102% (inactive) | 105% (inactive) | 2.08% (inactive) | 2.68% (inactive)
17 | CCC(C)C(=O)Nc1nc2c(s1)C(=O)CC(C)(C)C2 (stereo not drawn) | 120 | 106% (inactive) | 120% (inactive) | 97.1% (inactive) | 89.5% (inactive) | 1.27% (inactive) | 88.3 | 89.5 | -6.27% (inactive) | -0.67% (inactive) | -16.6% (inactive) | -8.86% (inactive) | 0.25% (inactive) | 107% (inactive) | 97.5% (inactive) | 2.1% (inactive) | 1.9% (inactive)
18 | COc1cc(C2c3c(oc4ccccc4c3=O)C(=O)N2c2ccc(C)cn2)ccc1O (stereo not drawn) | 66 | 114% (inactive) | 66% (inactive) | 94.6% (inactive) | 101% (inactive) | 1.23% (inactive) | 100 | 101 | -0.9% (inactive) | -4% (inactive) | -6.67% (inactive) | -1.33% (inactive) | -2.69% (inactive) | 91.9% (inactive) | 88.4% (inactive) | 0.865% (inactive) | 4.26% (inactive)
19 | COc1ccc(N2CCN(C(=O)C(C)(C)Oc3ccc(Cl)cc3)CC2)cc1 | 85 | 91.5% (inactive) | 85% (inactive) | 76.9% (inactive) | 68.4% (inactive) | -10.2% (inactive) | 78.6 | 68.4 | -1.07% (inactive) | -2.83% (inactive) | -6.29% (inactive) | 5.29% (inactive) | -4.56% (inactive) | 74.4% (inactive) | 71.7% (inactive) | 1.45% (inactive) | 9.33% (inactive)
